These entries were drawn from the full list.
aSyn UTR act: Activators working through SNCA 5'UTR binding (MLPCN). activity score, % (tested at 7.5 µM), hits read low. AID 1814. alpha-synuclein 5'UTR reporter, activators screen. 300,000 compounds, 7.1% hits; in the data active = activity score below about -60%
The depositor's hits bear a star.

N#C/C(=C\c1ccc(OCc2ccc(Br)cc2)cc1)C(=O)Nc1cccc(C(=O)O)c1 was read as aSyn UTR act -76.2*.
For COc1cc(C=O)ccc1OS(=O)(=O)c1ccccc1[N+](=O)[O-] the results were aSyn UTR act -118.7*.
For CC(C)(C)n1nc2c(c1NC(=O)c1cc([N+](=O)[O-])ccc1Cl)CS(=O)(=O)C2 the results were aSyn UTR act -94.6*.
CCOc1ccc(Nc2c3ccccc3nc3ccccc23)cc1 was read as aSyn UTR act -94.3*.
`CCNc1ccc(Br)cc(C(=O)/C=C/c2ccccc2Cl)c1=O` gave aSyn UTR act -67.7*.
For O=C(NCCC1=CCCCC1)c1ccc([N+](=O)[O-])cc1 the results were aSyn UTR act -146.7*.
O=c1c2ccccc2nc(SCc2nc3ccccc3s2)n1CCCO was read as aSyn UTR act -182.1*.
`COc1ccccc1/C=C/C(=O)NCCc1ccccn1` gave aSyn UTR act -91.7*.
O=[N+]([O-])c1ccccc1NCCOc1ccccc1 was read as aSyn UTR act -227.3*.
Cc1ccc(C(=O)Nc2ccc3c(c2)OCCO3)cc1 was read as aSyn UTR act 89.0.
`O=C(NC(=S)Nc1ccc(N2CCCCC2)cc1)c1ccc2c(c1)OCCO2` gave aSyn UTR act -124.8*.
For CSc1nc2ccc(NC(=O)c3ccco3)cc2s1 the results were aSyn UTR act -133.5*.
Screening O=C(Nc1cccc(F)c1)Nc1ccc2c(c1)CCC2 returned aSyn UTR act -160.1*.
`Cc1cc(C(=O)OC(C(=O)Nc2ccc(C)c(Cl)c2)c2ccccc2)c(C)o1` (stereo not given) gave aSyn UTR act -68.1*.
`Cc1c(-c2nc(-c3ccc(C(F)(F)F)cc3)no2)n(C)oc1=O` gave aSyn UTR act -81.6*.
Screening COc1ccc(C(CC(=O)Nc2nccs2)n2cccc2)cc1 (stereo not given) returned aSyn UTR act -168.5*.
Screening CSc1ccccc1NC(=O)Nc1cccc(F)c1 returned aSyn UTR act -82.1*.
For CCN(CC)c1ccc(N=Cc2c(C)[nH]c3ccccc23)cc1 the results were aSyn UTR act 63.4.
COc1ccccc1C1=NC(c2ccc(C)cc2)N=C1C (stereo not given) was read as aSyn UTR act -77.8*.
CC(=O)c1c(C)[nH]c(C(=O)Nc2nccs2)c1C was read as aSyn UTR act -134.8*.
`C#CCSc1nnc(-c2ccc([N+](=O)[O-])cc2)o1` gave aSyn UTR act -150.8*.
For Nc1ccc(C(=O)Nc2ccc(NC(=O)c3ccco3)c(O)c2)cc1 the results were aSyn UTR act -81.6*.
Screening O=C(Oc1oc(-c2ccco2)nc1C=Nc1ccc(Cl)cc1)c1ccco1 returned aSyn UTR act -170.2*.
`Cc1nc(/C(N)=N/OC(=O)c2ccccc2Cl)c(C(F)(F)F)o1` gave aSyn UTR act -131.1*.
COc1cccc(NC(=O)c2ccc(NC(=O)C(C)C)cc2)c1 was read as aSyn UTR act -114.6*.
`Cc1ccccc1NCc1nc2ccccc2n1C` gave aSyn UTR act -126.0*.
Cc1ccc(C2C=NN(c3ccccc3)C2=O)cc1 (stereo not given) was read as aSyn UTR act -64.4*.
C=CCn1c(=O)c2ccccc2n2c(SCc3nc4ccccc4s3)nnc12 was read as aSyn UTR act -97.4*.
`CN1CCN(CC/C=C2/c3ccccc3Sc3ccc(S(=O)(=O)N(C)C)cc32)CC1` gave aSyn UTR act -97.5*.
`Oc1ccccc1C(Nc1nccs1)c1ccc2cccnc2c1O` (stereo not given) gave aSyn UTR act 76.9.
Screening CCCCNC(=S)Nc1ccc(-c2nc3ccc(C)cc3s2)cc1 returned aSyn UTR act -158.7*.
`Cc1ncoc1C(=O)Nc1cccc(Cl)c1` gave aSyn UTR act -92.1*.
Screening Cc1ccc(-c2cc(-c3ccc(C)cc3O)[nH]n2)cc1 returned aSyn UTR act -160.0*.
Screening O=C(COc1ccccc1)Nc1ccccc1N1CCN(c2ccccc2)CC1 returned aSyn UTR act 42.7.
`COc1cc(-c2noc(C)c2C#Cc2ccsc2)cc(OC)c1OC` gave aSyn UTR act 68.8.
O=C(Nc1cccc([N+](=O)[O-])c1)c1ccc(CN2CCOCC2)cc1 was read as aSyn UTR act -124.1*.
Screening COc1ccc(-c2cc(-c3cc(C)ccc3O)[nH]n2)cc1 returned aSyn UTR act -248.7*.
CCCS(=O)(=O)c1nc(S(=O)(=O)c2ccc(C)cc2)c(N2CCN(CCO)CC2)s1 was read as aSyn UTR act -97.8*.
Screening O=C(N/N=C/c1ccc([N+](=O)[O-])cc1)c1cccs1 returned aSyn UTR act -118.2*.
`CCn1c(C)c(C)c2cc(C(=O)Nc3cccc(Cl)c3)ccc21` gave aSyn UTR act -117.4*.
For CCCOc1ccc(/C=N/Nc2ccccn2)cc1OC the results were aSyn UTR act -176.9*.
S=C(NCCc1ccc(Cl)cc1)NC1CCCCC1 was read as aSyn UTR act -111.3*.
`CCC(=O)Nc1cccc(-c2cnc3ccccc3n2)c1` gave aSyn UTR act -122.3*.
Cc1ccccc1C1=NC(c2ccc(F)cc2F)ON1 (stereo not given) was read as aSyn UTR act -90.0*.
CCc1nnc(NC(=O)c2cccc(C(=O)Nc3nnc(CC)s3)n2)s1 was read as aSyn UTR act 66.0.
Screening O=C(Nc1ccc(NC(=O)c2cccnc2Cl)cc1)c1cccc(Cl)c1 returned aSyn UTR act -102.0*.
For COc1ccc(-c2cc(C(=O)N3CCCCCC3)no2)cc1OC the results were aSyn UTR act -123.6*.
For COC(=O)c1cccc(CSc2nc3ccccc3[nH]2)c1 the results were aSyn UTR act -71.7*.
For CCOC(=O)c1ccc(NC(=O)C2CCCO2)cc1 (stereo not given) the results were aSyn UTR act -98.7*.
`CCOC(=O)CSC1=NC(=O)/C(=C/c2ccc(Br)cc2)S1` gave aSyn UTR act -61.9*.
`O=C(/C=C/c1ccccc1)NCCOc1ccccc1` gave aSyn UTR act -64.1*.
`CCC(=O)Nc1nnc(-c2cccs2)s1` gave aSyn UTR act -67.7*.
Screening CCCC(=O)Nc1ccc(NC(=O)c2cc3ccccc3o2)c(OC)c1 returned aSyn UTR act -222.5*.
Screening CCOc1cccc2sc(N(CCCN(C)C)C(=O)c3ccc(S(=O)(=O)N4CCc5ccccc5C4)cc3)nc12 returned aSyn UTR act 58.4.
Screening Cc1cc(N)n(-c2cc(C)c3ccccc3n2)n1 returned aSyn UTR act -118.1*.
`C/C(=N\NC(=S)Nc1ccccc1)C1Cc2ccccc2C(=O)O1` (stereo not given) gave aSyn UTR act -154.4*.
CCCC1CC(=O)OC1(C)C(=O)CSc1n[nH]c(-c2ccccc2)n1 (stereo not given) was read as aSyn UTR act -65.7*.
`CCCN(CCC)CCNC(=O)c1cc2c(=O)n(CC)c3ccccc3c2s1` gave aSyn UTR act -173.7*.
For O=C(Nc1ccccc1Br)c1ccc2nccnc2c1 the results were aSyn UTR act -113.5*.
`COC(=O)Cc1nc(NC(=O)c2cccs2)sc1C` gave aSyn UTR act -81.6*.
Screening O=C(NC(=S)Nc1ccc(N2CCCCC2)c(Cl)c1)c1cccs1 returned aSyn UTR act -109.8*.
`CC(C)c1ccc(CNc2ccc([N+](=O)[O-])cn2)cc1` gave aSyn UTR act -77.9*.
`CCCN(C(=O)c1ccco1)c1nnc(-c2cccc(C)c2)s1` gave aSyn UTR act -143.1*.
